Most compounds without a hit are left out; they make up all but 12% or so of the library.
HP1b chromo inh = HP1-beta chromodomain-methylated histone interaction inhibition; 390,000 compounds, 0.56% hits; Potency, µM (series often up to 114 µM), usual class: inhibitors; AID 540317; P83916; AlphaScreen HP1-beta / biotin-H3K9me3 peptide binding; note: nearly all actives have a fitted effect of over 70% in size
Target sequence (P83916 whole entry, looked up): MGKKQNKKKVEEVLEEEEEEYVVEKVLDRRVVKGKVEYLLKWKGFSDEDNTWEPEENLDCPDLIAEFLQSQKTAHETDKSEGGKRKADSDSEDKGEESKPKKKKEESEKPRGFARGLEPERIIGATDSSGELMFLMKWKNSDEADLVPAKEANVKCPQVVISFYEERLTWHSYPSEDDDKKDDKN
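HP1-beta protein (50 nM final) preincubated 30 min at room temperature with biotinylated H3(1-18)K9me3 peptide (50 nM) in PBS pH 7.4, 0.01% Tween-20, then compound added for 30 min. AlphaScreen streptavidin donor/nickel chelate acceptor beads (10 ug/mL final), 30 min dark, luminescence read.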
JMJD2A Tudor inh = inhibitors of human JMJD2A Tudor domain. O75164. AlphaScreen JMJD2A-Tudor / H3K4me3 peptide binding. Potency, µM (doses to about 114 µM), hits mostly inhibitors. 390,000 compounds, 4.4% hits; note: nearly all actives have a fitted effect of over 50% in size
BAZ2B inh = BAZ2B (human) inhibition; AID 504333; 360,000 compounds, 4.4% hits; Potency, µM (top dose mostly 114 µM), actives largely listed as inhibitors; AlphaScreen BAZ2B-H3K14Ac peptide displacement; Q9UIF8; note: nearly all actives have a fitted effect of over 60% in size
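In this displacement format the biotinylated H3(5-23) peptide acetylated at Lys14 serves as ligand at 50 nM, with BAZ2B at 50 nM in PBS pH 7.4 containing 0.01% Tween-20. Donor and acceptor beads are 10 ug/mL final.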
TDP1 block = blocks human tyrosyl-DNA phosphodiesterase 1 | Q9NUW8 | recombinant TDP1, AlphaScreen DNA substrate cleavage | Potency, µM (highest dose often 130 µM), hits mostly inhibitors | 350,000 compounds, 0.28% hits | AID 485290; note: nearly all actives have a fitted effect of over 40% in size
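Steps: enzyme plus compound, 15 min RT; add biotin/phosphotyrosine-FITC oligonucleotide (15 nM final), react 5 min; add donor/acceptor beads (10 ug/ml final), 10 min; read AlphaScreen. Tdp1 at 1 nM final.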
Sfp PPTase inh = inhibitors of Bacillus subtilis Sfp phosphopantetheinyl transferase; 310,000 compounds, 3.5% hits; Q9F4F7; Potency, µM, usual class: inhibitors; Biochemical Sfp PPTase activity, qHTS;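 note: the enzyme is Sfp with the accession as filed and its product quenches rhodamine fluorescence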
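Fluorescence-quenching assay: 15 nM Sfp-PPTase preincubated 15 min at room temperature with compound, then 5 uM rhodamine-CoA and 12.5 uM BHQ-2-labelled YbbR peptide added. Fluorescence (ex 525/em 598 nm) read at start and after 30 min; difference gives rate.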
G9a block = blocks human histone lysine methyltransferase G9a | Q96KQ7 | G9a H3K9 monomethylation, AlphaScreen, 2 h | Potency, µM (highest dose often 102 µM), most hits filed as inhibitors | 350,000 compounds, 8.8% hits; note: nearly all actives have a fitted effect of over 75% in size
Target sequence (Q96KQ7 913-1193 limits assumed): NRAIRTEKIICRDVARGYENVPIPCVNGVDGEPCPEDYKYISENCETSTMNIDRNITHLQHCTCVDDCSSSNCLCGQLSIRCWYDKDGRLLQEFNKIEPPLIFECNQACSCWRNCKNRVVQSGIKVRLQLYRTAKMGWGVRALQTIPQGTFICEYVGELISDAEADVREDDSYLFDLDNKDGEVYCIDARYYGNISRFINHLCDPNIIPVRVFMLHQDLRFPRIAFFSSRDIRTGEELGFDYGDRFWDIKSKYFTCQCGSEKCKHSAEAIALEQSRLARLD
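Quantitative HTS format: methyltransferase activity on a biotin-tagged H3K9 peptide is measured by AlphaScreen, using a rabbit anti-monomethyl-H3K9 antibody with streptavidin donor and anti-IgG acceptor beads. Final levels are 20 nM enzyme, 500 nM peptide, 20 uM SAM; 2 h RT.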
Of the large screens only hits and unclear results are named; the others gave an inactive call. Calls come from the whole dose curve; as a rule, active = well fitted curve in the direction sought with a large enough effect; inconclusive = small, poorly fitted or top-dose-only effect, or another doubt; inactive = no such curve, though single readings can be large; an effect the other way counts as inactive or inconclusive.

O=C(COC(=O)c1ccc[nH]c1=O)Nc1cc(S(=O)(=O)N2CCCCC2)ccc1Cl	JMJD2A Tudor inh 89µM
COc1ccc(-c2cc(C(=O)NCc3ccco3)c3ccccc3n2)cc1	Sfp PPTase inh inconclusive (no result: TDP1 block, G9a block)
CCc1ccc[n+](-c2[nH]c(=O)sc2/C=N/N=C(\[O-])CCn2c3ccccc3c3ccccc32)c1	HP1b chromo inh inconclusive, BAZ2B inh inconclusive, G9a block 44.7µM
CCOC(=O)Cc1csc(NC(=O)c2cc(-c3ccncc3)nc3ccccc23)n1	none (no result: Sfp PPTase inh)
COc1ccccc1N1C(=O)CC(Sc2n[nH]c(-c3cccc(C)c3)n2)C1=O (stereo not given)	HP1b chromo inh inconclusive, JMJD2A Tudor inh 2.8µM, Sfp PPTase inh 5.6µM, G9a block 1µM
COc1cccc(CNC(=O)CCC2CCCN(C(=O)c3ccc(OC)o3)C2)c1 (stereo not given)	Sfp PPTase inh 50µM (no result: G9a block)
CCN1CCN(c2ccc(Cl)cc2NC(=O)c2ccc(-n3nc(C)cc3C)cc2)CC1	none (no result: Sfp PPTase inh)
O=C(CN1C(=O)c2ccccc2C1=O)NN1C(=O)c2ccccc2C1=O	BAZ2B inh inconclusive, Sfp PPTase inh 45µM, G9a block inconclusive
O=[N+]([O-])c1cc(C=Nc2ccc3ccccc3c2)ccc1Br	HP1b chromo inh 50µM, JMJD2A Tudor inh 50µM, BAZ2B inh 28µM, G9a block 10µM
CCOc1ccc2c(c1)C(=O)C(=O)N2CC1COc2ccccc2O1 (stereo not given)	HP1b chromo inh inconclusive, JMJD2A Tudor inh inconclusive, BAZ2B inh inconclusive, G9a block inconclusive (no result: TDP1 block)
CCCCCCc1c(C)[nH]c2nc3ccccc3n2c1=O	none (no result: TDP1 block)
COc1cc(C2NC(=S)NC3=C2CCc2ccccc23)cc(OC)c1OC (stereo not given)	G9a block 10µM
Nc1nnc(SC2CC(=O)N(c3ccccc3)C2=O)s1 (stereo not given)	HP1b chromo inh inconclusive, JMJD2A Tudor inh 45µM, Sfp PPTase inh 79µM, G9a block 8.9µM
COc1cc2c(cc1O)C(Cc1ccc(O)cc1)[N+](C)(C)CC2 (stereo not given)	G9a block inconclusive (no result: HP1b chromo inh, JMJD2A Tudor inh, BAZ2B inh)
COc1ccc2c(c1)C(=O)[C@@H](OC(=O)N[C@H]1CCCc3ccccc31)[C@H](c1ccc(OC)c(Br)c1)O2	none (no result: HP1b chromo inh, JMJD2A Tudor inh, BAZ2B inh, G9a block)
Cc1ccc(CCC(=O)Nc2ccc(C)c(C)c2)o1	none (no result: G9a block)
NNC(=O)C(=O)/C=C1\NC2(CCCC2)Cc2ccccc21	BAZ2B inh inconclusive
CO[C@@H]1/C=C\CC(=O)N[C@@H](C)C(=O)OC[C@@H](OC)[C@H](C)/C=C\CC(=O)OC[C@H]1C	none (no result: HP1b chromo inh, JMJD2A Tudor inh, BAZ2B inh, G9a block)
O=C(CCN1C(=O)/C(=C\c2ccccc2)SC1=S)NNC(=O)c1ccccc1O	none
COc1ccc(C)cc1NC(=O)C1CCC(CNS(=O)(=O)c2ccc3c(c2)CCCC(=O)N3)CC1 (stereo not given)	none (no result: Sfp PPTase inh)
Cc1nc(/C=[N+](\[O-])C(C)(C)/C=N/O)n(O)c1C	JMJD2A Tudor inh 7.9µM, BAZ2B inh 50µM, G9a block inconclusive
COc1cc(C2C3=C(COC3=O)Oc3cc4c(cc32)OCO4)cc(OC)c1O (stereo not given)	none (no result: BAZ2B inh, TDP1 block, Sfp PPTase inh, G9a block)
O=C(CCN1C(=O)/C(=C/c2ccco2)SC1=S)Nc1ccc(O)cc1C(=O)O	HP1b chromo inh 18µM, JMJD2A Tudor inh 28µM, BAZ2B inh 50µM, G9a block 28µM (no result: TDP1 block)
O=[N+]([O-])c1ccccc1N=NNc1ccccc1	HP1b chromo inh inconclusive, JMJD2A Tudor inh 20µM (no result: BAZ2B inh, TDP1 block, Sfp PPTase inh, G9a block)
C=CCOc1ccc(C2NC(=O)c3ccccc3O2)cc1 (stereo not given)	none (no result: TDP1 block)
Cc1c(NC(=O)/C(C#N)=C/c2ccccc2)c(=O)n(-c2ccccc2)n1C	G9a block 71µM
COc1cccc(-c2cccc(NC(=O)C3CCN(Cc4ccon4)CC3)c2)c1	none
COc1ccccc1C(=O)Nc1nc(-c2cccs2)c(NC(C)=O)s1	G9a block inconclusive
O=C(c1cc([N+](=O)[O-])ccc1N1CCOCC1)N1CCN(c2ccc([N+](=O)[O-])cc2)CC1	G9a block 11µM (no result: Sfp PPTase inh)
COc1ccc2[nH]cc(CCNC(=O)c3ccc4ccccc4n3)c2c1	JMJD2A Tudor inh inconclusive, BAZ2B inh inconclusive, G9a block 70.8µM
CN(C)S(=O)(=O)c1cccc(NC(=S)N/N=C/C(c2ccccc2)c2ccccc2)c1	JMJD2A Tudor inh inconclusive, Sfp PPTase inh inconclusive, G9a block 25µM
COC(=O)COc1ccc(S(=O)(=O)Nc2cc([N+](=O)[O-])ccc2C)cc1	none
O=C(Nc1cccc(Cl)c1)Nc1c[nH]c(=O)[nH]c1=O	none (no result: TDP1 block)
O=C(CSc1nc(-c2ccccc2)[nH]c1-c1ccccc1)Nc1ccc2c(c1)OCCO2	JMJD2A Tudor inh inconclusive, BAZ2B inh inconclusive, G9a block inconclusive (no result: Sfp PPTase inh)
CCCS(=O)(=O)c1nc(S(=O)(=O)c2ccc(C)cc2)c(N2CC(C)OC(C)C2)s1 (stereo not given)	G9a block 50µM

Screening data from PubChem BioAssay.
